According to PubChem BioAssay (NCATS):
Records with an inconclusive call do not appear. Calls of active or inactive are those of the source. Calls come from the whole dose curve; as a rule, active = well fitted curve in the direction sought with a large enough effect; inconclusive = small, poorly fitted or top-dose-only effect, or another doubt; inactive = no such curve, though single readings can be large; an effect the other way counts as inactive or inconclusive.

Key:
CRL-7250 = normal cell line; assay: Cytotoxic Profiling of Annotated Libraries Using Quantitative High-Throughput Screening (AID 1296008); conditions: Five cell lines viability, CellTiter-Glo ATP luminescence, 48-72 h; max response: stronger effect = lower value; note: nearly all actives have a fitted effect of over 60% in size; for max response: % is set by controls: 0 for no effect and ±100 for the full control effect
In short: (§1)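 Compounds were pin-transferred onto cells and incubated 48 or 72 hr at 37 degree Celsius, 95% humidity. CellTiter-Glo was added, plates sat 10 min at room temperature, then ATP-coupled luminescence was imaged as the viability read-out.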

HEK293 = assay: as above; conditions: Five cell lines viability, CellTiter-Glo ATP luminescence, 48-72 h; max response: stronger effect = lower value
In short: as §1

HaCat [1] = assay: as above; conditions: Five cell lines viability, CellTiter-Glo ATP luminescence, 48-72 h; max response: stronger effect = lower value
In short: as §1

KB-3-1 = assay: as above; conditions: Five cell lines viability, CellTiter-Glo ATP luminescence, 48-72 h; max response: stronger effect = lower value
In short: as §1

NIH3T3 [2] = assay: as above; conditions: Five cell lines viability, CellTiter-Glo ATP luminescence, 48-72 h; max response: stronger effect = lower value
In short: as §1

HACAT [3] = assay: qHTS assay to identify novel small-molecules to repurpose for Merkel cell carcinoma treatment (AID 1296009); conditions: MCC and control cell lines, CellTiter-Glo viability, 72 h; at 44.8 µM (top of the series) unless noted; note: nearly all actives have a fitted effect of over 60% in size
In short: (§2)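 qHTS format: cells treated with library compounds in DMSO across 8 (NPC) or 11 (MIPE) concentrations. Readout after 72 hr at 37 degree celsius was CellTiter-Glo luminescence.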

HEK293T = assay: as above; conditions: MCC and control cell lines, CellTiter-Glo viability, 72 h; series mostly up to 44.8 µM
In short: as §2

NIH3T3 [4] = assay: as above; conditions: MCC and control cell lines, CellTiter-Glo viability, 72 h; at 44.8 µM (top of the series) unless noted
In short: as §2

C33A = assay: Primary qHTS to identify gynecologic anti-cancer compounds using libraries of approved drugs and bioactive compounds (AID 1345084); conditions: Gynecologic cancer cell panel viability, ATPlite luminescence, 48 h; series mostly up to 57.5 µM; note: % is set by controls: 0 for no effect and ±100 for the full control effect; nearly all actives have a fitted effect of over 55% in size
In short: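 Measured: luminescence after ATPlite addition (15 min, RT). Exposure: 48 h, 37 C, 5% CO2.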

COc1cc(/C=C/c2cc(O)cc(O[C@@H]3O[C@H](CO)[C@@H](O)[C@H](O)[C@H]3O)c2)ccc1O
inactive: max response (CRL-7250) 2.61% | outcome (HEK293) | outcome (HaCat [1]) | max response (KB-3-1) 4.08% | outcome (NIH3T3 [2]) | outcome (HACAT [3]) inactive [at 17.4 µM] | Potency (HEK293T) | outcome (NIH3T3 [4]) inactive [at 17.4 µM] | Potency (C33A)

C/C1=C\C[C@H](O[C@@H]2O[C@H](CO)[C@@H](O)[C@H](O)[C@H]2O)/C(C)=C/[C@H]2OC(=O)[C@H](C)[C@@H]2CC1
inactive: max response (CRL-7250) -3.83% | outcome (HEK293) | outcome (HaCat [1]) | max response (KB-3-1) 8.78% | outcome (NIH3T3 [2]) | outcome (HACAT [3]) inactive [at 17.4 µM] | Potency (HEK293T) | outcome (NIH3T3 [4]) inactive [at 17.4 µM] | Potency (C33A)

COc1ccc(C(OC2OC(CO)C(O)C(O)C2O)C(C)O)cc1 (stereo not given)
inactive: max response (CRL-7250) -9.11% | outcome (HEK293) | outcome (HaCat [1]) | max response (KB-3-1) 5.57% | outcome (NIH3T3 [2]) | outcome (HACAT [3]) | Potency (HEK293T) | outcome (NIH3T3 [4]) | Potency (C33A)

NCCOCCOCCNC(=O)Cc1ccc(Nc2nc(NCc3ccc(F)cc3)nc(NCC3CCCCC3)n2)cc1
inactive: outcome (CRL-7250) | outcome (HEK293) | outcome (HaCat [1]) | outcome (KB-3-1) | outcome (NIH3T3 [2]) | outcome (HACAT [3]) | Potency (HEK293T) | outcome (NIH3T3 [4]) | Potency (C33A)

COc1ccc2c(c1)OC[C@]1(O)c3cc4c(cc3O[C@H]21)OCO4
inactive: max response (CRL-7250) -0.876% | outcome (HEK293) | outcome (HaCat [1]) | outcome (KB-3-1) | outcome (NIH3T3 [2]) | outcome (HACAT [3]) | Potency (HEK293T) | outcome (NIH3T3 [4]) | Potency (C33A)

CC(NCc1ccc(OCc2cccc(F)c2)cc1)C(N)=O (stereo not given)
inactive: outcome (CRL-7250) | outcome (HEK293) | outcome (HaCat [1]) | max response (KB-3-1) 9.7% | outcome (NIH3T3 [2]) | outcome (HACAT [3]) | Potency (HEK293T) | outcome (NIH3T3 [4]) | Potency (C33A)

O=C(NN1CCCCC1)c1nn(-c2ccc(Cl)cc2Cl)c(-c2ccc(C#Cc3ccc(C(F)(F)F)cc3)s2)c1CNS(=O)(=O)N1CCCC1
inactive: max response (CRL-7250) -7.83% | outcome (HEK293) | outcome (HaCat [1]) | max response (KB-3-1) 4.58% | outcome (NIH3T3 [2]) | outcome (HACAT [3]) | Potency (HEK293T) | outcome (NIH3T3 [4]) | Potency (C33A)

O=C1N(CC2CCCCN2)CCN1c1ccccc1 (stereo not given)
inactive: max response (CRL-7250) -3.2% | outcome (HEK293) | outcome (HaCat [1]) inactive; activator | outcome (KB-3-1) | outcome (NIH3T3 [2]) | outcome (HACAT [3]) inactive; activator | Potency (HEK293T) | outcome (NIH3T3 [4]) | Potency (C33A)

COc1cc(CCc2ccccc2)c(C(=O)O)c2c1CC(C(C)(C)O)O2 (stereo not given)
inactive: outcome (CRL-7250) | outcome (HEK293) | outcome (HaCat [1]) | outcome (KB-3-1) | outcome (NIH3T3 [2]) | outcome (HACAT [3]) | Potency (HEK293T) | outcome (NIH3T3 [4]) | Potency (C33A)

CC(=O)OC1C=C(C(=O)O)C2(CO)CCC(C)C(C)(CCc3ccoc3)C2C1 (stereo not given)
inactive: max response (CRL-7250) -9.02% | outcome (HEK293) | outcome (HaCat [1]) | outcome (KB-3-1) | outcome (NIH3T3 [2]) | outcome (HACAT [3]) inactive [at 17.4 µM] | Potency (HEK293T) | outcome (NIH3T3 [4]) inactive [at 17.4 µM] | Potency (C33A)

CNC(=O)O[C@H]1COc2ccc(N3CCN(C4COC4)CC3)cc2[C@@H]1NC(=O)c1ccc(F)cc1
inactive: max response (CRL-7250) -2.36% | outcome (HEK293) | outcome (HaCat [1]) | outcome (KB-3-1) | outcome (NIH3T3 [2]) | outcome (HACAT [3]) | Potency (HEK293T) | outcome (NIH3T3 [4]) | Potency (C33A)

COc1cc2c(cc1O)C1(Cc3ccc4c(c3C1=O)OCO4)N(C)CC2 (stereo not given)
inactive: max response (CRL-7250) 3.99% | outcome (HEK293) | outcome (HaCat [1]) | max response (KB-3-1) 1.1% | outcome (NIH3T3 [2]) | outcome (HACAT [3]) | Potency (HEK293T) | outcome (NIH3T3 [4]) | Potency (C33A)

CC(C)C1=CC2=CCC3[C@](C)(CCC[C@@]3(C)C(=O)O)C2CC1O (stereo not given in full)
inactive: max response (CRL-7250) -2.15% | outcome (HEK293) | outcome (HaCat [1]) | outcome (KB-3-1) | outcome (NIH3T3 [2]) | outcome (HACAT [3]) | Potency (HEK293T) | outcome (NIH3T3 [4]) | Potency (C33A)

C=C1CC[C@H]2[C@@H](/C=C(\C)C(=O)[C@@]3(OC(C)=O)C[C@H](C)[C@H](OC(C)=O)[C@@H]3[C@H]1OC(C)=O)C2(C)C
inactive: outcome (CRL-7250) | outcome (HEK293) | outcome (HaCat [1]) | outcome (KB-3-1) | outcome (NIH3T3 [2]) | outcome (HACAT [3]) inactive [at 17.4 µM] | Potency (HEK293T) | outcome (NIH3T3 [4]) inactive [at 17.4 µM] | Potency (C33A)

COc1cc(NC(=O)c2ccccn2)ccc1Cl
inactive: max response (CRL-7250) 4.88% | outcome (HEK293) | outcome (HaCat [1]) | max response (KB-3-1) -6.58% | outcome (NIH3T3 [2]) | outcome (HACAT [3]) | Potency (HEK293T) | outcome (NIH3T3 [4]) | Potency (C33A)
